Laboratory results as given in PubChem BioAssay (NCATS).
Results filed as inconclusive are left out. Where a call stands in place of a potency, no number is given. The source made the active and inactive calls. The call rests on the fitted dose curve; in most records, active means well fitted cell-killing curve with a large enough effect; inconclusive means small, poorly fitted or top-dose-only effect; inactive means no such curve, though single readings can be large or run the other way.
Potency means the concentration at half of the fitted maximal effect.

Assay: qHTS of pediatric cancer cell lines to identify multiple opportunities for drug repurposing: Primary screen for SK-N-MC cells (AID 1347093)
Settings: SK-N-MC viability, CellTiter-Glo luminescence, 48 h; series mostly up to 46 µM
Excerpt: Drug repurposing or repositioning has been offered as a strategy for drug development in oncology programs. This approach has special potential for childhood cancers and other rare or orphan diseases, where the expected return on new drug development has been a disincentive to pharmaceuticals.
In this project we exploit the poly-pharmacology of drugs to discover new indications via phenotypic screening of a panel of 19 well-characterized cell lines derived from solid tumors seen in children and adolescents. The goal is to identify approved drugs with previously unrecognized anticancer properties that has the potential to reveal new mechanisms and biological processes involved in carcinogenesis or drug resistance. We employed a titration-based paradigm (quantitative high-throughput screening or qHTS), where all compounds were tested at multiple concentrations for their effect on cell viability. Concentration-response curves (CRCs) were derived directly from the primary screen, and both potency and efficacy values were used to identify compounds with robust bioactivity profiles. We screened the NIH Chemical Genomics Center (NCGC) Pharmaceutical Collection (NPC) and Mechanism Interrogation Plate (MIPE) small molecule collections of approved and investigational compounds against these cell lines; and measured metabolically active cells after 48 hours of compound treatment as a proxy for cell viability.
Assay Submitter: Nathalia J. Martinez, National Center for Advancing Translational Sciences, National Institutes of Health, Rockville, MD, USA; email: natalia.martinez@nih.gov
[1] Shen, M et al. Quantitative high-throughput phenotypic screening of pediatric cancer cell lines identifies multiple opportunities for drug repurposing. Oncotarget 2017 Dec 19;9(4):4758-4772. PMID 29435139.
The cells were obtained from University of North Carolina (UNC), Pediatric Preclinical Testing Program (PPT), and Coriell Institute (CI).
qHTS cell viability assay:
Cells were assayed in growth media at a density of 500-1,000 cells/well. Five microliters of cells were dispensed into 1,536-well, white, solid-bottom, TC-treated plates (Greiner Bio One) using a multidrop dispenser and incubated at 37 degrees C, 5% CO2, under a humidified atmosphere for 5 hours. Twenty-three nanoliters of compounds and controls (neutral control DMSO or positive control bortezomib at final concentration of 2.3 µM) were subsequently transferred by Kalypsys pintool. For primary screens, the MIPE collection was tested at 11-point dilutions (final concentrations range from 0.78 nM to 46 µM) and the NPC collection at 8-point dilutions (final concentrations range from 0.59nM to 46 µM). Compounds tested in follow-up screens were assayed at 11-point dilutions. Cells were incubated for 48 hours, followed by addition of 3 uL of CellTiter-Glo (Promega). After a 15 min incubation at room temperature, samples were analyzed for luminescence intensity using a ViewLux High-throughput CCD imager equipped with clear filters.
With `CC(=O)c1ccc(O)c(C(N)=O)c1` the Potency was “inactive”.
With `O=C(O)Cn1c(=O)n(Cc2ccc(Br)cc2F)c(=O)c2ccc(Cl)cc21` the Potency was “inactive”.
In the case of `COc1cc(S(N)(=O)=O)cc(C(=O)O)c1OC`, the Potency is reported as “inactive”.
With `Cc1sccc1Br` the Potency was “inactive”.
In the case of `Cc1ccc(O)cc1`, the Potency is reported as “inactive”.
With `O=C(O)CCCC[C@@H]1SC[C@@H]2NC(=O)N[C@@H]21` the Potency was “inactive”.
With `CO[C@@H]1[C@@H](OC)[C@H](C)[C@@](O)(CC(=O)O)O[C@H]1[C@H](C)[C@H]1O[C@@]2(CC[C@@](C)([C@H]3CC[C@@](C)([C@@H]4O[C@@H]([C@H]5O[C@](C)(O)[C@H](C)C[C@@H]5C)C[C@@H]4OC4C[C@H](OC)[C@@H](OC)[C@H](C)O4)O3)O2)C[C@H](O)[C@H]1C` (stereo not given in full) the Potency was 0.188 µM (active).
With `c1ccc2c(c1)CCc1ccccc1N2` the Potency was “inactive”.
In the case of `CC(=O)OCC(=O)[C@@]1(O)CCC2C3CCC4=CC(=O)CC[C@]4(C)C3[C@@H](O)C[C@@]21C` (stereo not given in full), the Potency is reported as “inactive”.
For `CC(COc1ccccc1)NN` (stereo not given), the Potency was “inactive”.
With `CC(C)(C)C1CCC(CC2=C(O)c3ccccc3C(=O)C2=O)CC1` (stereo not given) the Potency was 5.31 µM (active).
For `CCCC(=O)OCOC(=O)C1=C(C)NC(C)=C(C(=O)OC)C1c1cccc(Cl)c1Cl` (stereo not given), the Potency was “inactive”.
For `CCOC(=O)C(=O)c1csc(NC=O)n1`, the Potency was “inactive”.
In the case of `O=C(CCCl)NCc1ccccc1`, the Potency is reported as “inactive”.
For `COC(=O)c1cc(Cl)c(NC(C)=O)cc1OC`, the Potency was “inactive”.
With `O=C(OCC1(COC(=O)c2cccnc2)CCCC(COC(=O)c2cccnc2)(COC(=O)c2cccnc2)C1O)c1cccnc1` the Potency was “inactive”.
For `CCC1(c2cnc[nH]2)Cc2ccccc2C1`, the Potency was “inactive”.
With `CNC[C@H](O)[C@@H](O)[C@H](O)[C@H](O)CO` the Potency was “inactive”.
For `C[C@@H]1C[C@H]2[C@@H]3CCC4=CC(=O)C=C[C@]4(C)[C@@]3(F)[C@@H](O)C[C@]2(C)[C@@]1(O)C(=O)COC(=O)c1ccncc1`, the Potency was “inactive”.
For `Cc1cnc(NS(=O)(=O)c2ccc(N)cc2)nc1`, the Potency was “inactive”.
In the case of `CC(=O)Nc1c(I)c(NC(C)=O)c(I)c(C(=O)O)c1I`, the Potency is reported as “inactive”.
In the case of `CCCC(=O)O[C@]1(C(=O)COC(=O)CC)CC[C@H]2[C@@H]3CCC4=CC(=O)CC[C@]4(C)[C@H]3[C@@H](O)C[C@@]21C`, the Potency is reported as “inactive”.
For `CCN(CC)C(=O)C1CN2CCc3cc(OC)c(OC)cc3C2CC1OC(C)=O` (stereo not given), the Potency was “inactive”.
For `NC(=O)COCCN1CCN(C(c2ccccc2)c2ccc(Cl)cc2)CC1` (stereo not given), the Potency was “inactive”.
With `Clc1ccc2c(c1)Nc1ccccc1S2` the Potency was “inactive”.
For `Brc1ccccc1-c1ccccc1`, the Potency was “inactive”.
For `CC(=O)OCC(=O)[C@@]1(O)[C@H](OC(C)=O)C[C@H]2[C@@H]3CCC4=CC(=O)C=C[C@]4(C)[C@@]3(F)[C@@H](O)C[C@@]21C`, the Potency was “inactive”.
With `CC(C)OC(=O)c1cc2c(OCC(O)CNC(C)(C)C)cccc2[nH]1` (stereo not given) the Potency was “inactive”.
In the case of `C1=CC2C3C=CC(C3)C2C1` (stereo not given), the Potency is reported as “inactive”.
For `Cc1cc(C(C)(C)C)c(O)c(C(C)(C)C)c1`, the Potency was “inactive”.
With `CCOC(=O)N1CCC(Nc2ccc(Cl)cc2N)CC1` the Potency was 10.6 µM (active).
In the case of `C/C(=N/NC(=O)c1ccncc1)C(=O)O`, the Potency is reported as “inactive”.
With `CCc1cc(S(=O)(=O)O)c2cc(C(C)C)cccc1-2` the Potency was “inactive”.
For `CCC(=O)Oc1ccc2c(c1)CC[C@@H]1[C@@H]2CC[C@@]2(C)[C@H]1C[C@@H](OC(=O)CC)[C@@H]2OC(=O)CC`, the Potency was “inactive”.
For `NS(=O)(=O)c1ccc(N2CCCCS2(=O)=O)cc1`, the Potency was “inactive”.
In the case of `CCN(CC)CC(=O)OCC(=O)[C@@]1(O)CC[C@H]2[C@@H]3CCC4=CC(=O)CC[C@]4(C)[C@H]3[C@@H](O)C[C@@]21C`, the Potency is reported as “inactive”.
In the case of `O=C(O)/C=C(\CC(=O)O)C(=O)O`, the Potency is reported as “inactive”.
For `Fc1ccc(C(c2ccc(F)cc2)N2CCNCC2)cc1`, the Potency was “inactive”.
For `CCCc1ncc(C(=O)O)s1`, the Potency was “inactive”.
In the case of `CSc1ccc(/C=C2/C(C)=C(CC(=O)O)c3cc(F)ccc32)cc1`, the Potency is reported as “inactive”.
